For 29 compounds, outcome and AC50 results are on record in PubChem BioAssay (EPA / NIEHS).

Records with an inconclusive call do not appear. The source made the active and inactive calls. How the source made its calls, unless noted: active means hit-call score of the fitted dose curve at least 0.9, where 1 is the maximum; inactive means score below 0.9.

A short description of test [1]: ATG_NFI_CIS: Attagene CIS-FACTORIAL HepG2 Assay for human Nuclear Factor I (NFI) (AID 2282989). Conditions: HepG2 cis-regulatory reporter, NFI response element transcription; actives raise or lower the signal. Summed up: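 HepG2 cells transiently transfected with cis-element-driven multiplexed reporter transcription units, dosed for 24 h. Reporter mRNA quantified by RT-PCR, fluorescent labelling, HpaI digestion and capillary electrophoresis; bidirectional fit versus DMSO baseline.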

Test [2] has as its target Myc proto-oncogene protein (Homo sapiens) (UniProt P01106). As to the kind of experiment: ATG_Myc_CIS: Attagene CIS-FACTORIAL HepG2 Assay for human Myelocytomatosis (Myc) Proto-Oncogene Transcription Factor (AID 2282990). To be noted: HepG2, Attagene cis-reporter transcription factor activity; actives raise or lower the signal. Summed up:
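Read-out: fluorescent reporter mRNA fragments resolved by capillary electrophoresis after RT-PCR. Human HepG2 liver cells carried transfected cis-element reporter units and were dosed for 24 h. Gain or loss of signal fitted relative to DMSO baseline.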

Test [3] can be described thus: ATG_NF_kB_CIS: Attagene CIS-FACTORIAL HepG2 Assay for human Nuclear Factor Kappa B (NF-kB) (AID 2282991). Conditions: HepG2 Attagene cis-factorial NF-kB reporter mRNA; actives raise or lower the signal. Summed up: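 Endogenous transcription factor activity in HepG2 was captured via cis-regulated reporter constructs; after 24 h dosing, reporter mRNA was reverse-transcribed, amplified, fluorescently labelled and sized by capillary electrophoresis, with activity fitted bidirectionally relative to DMSO.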

A short description of test [4]: ATG_NRF2_ARE_CIS: Attagene CIS-FACTORIAL HepG2 Assay for human Nuclear Factor Erythroid 2 Related Factor 2 (NFR2) response to Antioxidant Response Elements (ARE) (AID 2282992).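 On AC50: reporter mRNA level measured by RT-PCR and capillary electrophoresis fluorescence.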 To be noted: HepG2 Attagene ARE/NRF2 reporter, transcription factor activity; actives raise or lower the signal. Summed up:
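Readout: reporter mRNA quantified by RT-PCR plus FAM-labelled primer extension, HpaI digestion and capillary electrophoresis, 24 h after dosing transfected HepG2 cells. Gain or loss of signal is fitted bidirectionally against DMSO baseline.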

Test [5] is described as follows: ATG_Oct_MLP_CIS: Attagene CIS-FACTORIAL HepG2 Assay for human Octamer-Binding Transcription Factor (Oct) (AID 2282993). Conditions: HepG2 Attagene cis-factorial Oct reporter, mRNA; actives raise or lower the signal. Summed up:
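HepG2 cells transiently transfected with cis-promoter-driven multiplexed reporter transcription units, dosed for 24 h. Reporter mRNA quantified by RT-PCR, fluorescent labelling, HpaI digestion and capillary electrophoresis; bidirectional fits versus DMSO baseline.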

Test [6] deals with Cellular tumor antigen p53 (Homo sapiens) (UniProt P04637). As to the kind of experiment: ATG_p53_CIS: Attagene CIS-FACTORIAL HepG2 Assay for human p53 Transcription Factor (AID 2282994). To be noted: HepG2 p53 cis-element reporter, Attagene mRNA; actives raise or lower the signal. Summed up: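 Read-out: reporter mRNA by RT-PCR plus capillary electrophoresis with fluorescence detection. Human HepG2 liver cells carried transfected multi-reporter cis-element constructs, dosed 24 h. Gain or loss of signal fitted bidirectionally against DMSO control.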

The target in test [7] is human Peroxisome Proliferator-activated Receptor alpha (PPARa), PPARA (gene 5465) (UniProt Q07869). Description: ATG_PPARa_TRANS: Attagene TRANS-FACTORIAL HepG2 Assay for human Peroxisome Proliferator-activated Receptor alpha (PPARa) (AID 2283001; active means hit-call score of the fitted dose curve at least 0.9, where 1 is the maximum;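 on AC50: potency for gain of reporter signal over DMSO so agonist or activator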). Summed up: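 Transient HepG2 transfection, GAL4-UAS reporters, NR-Gal4 chimeras; 24 h compound exposure. Readout: reporter transcripts by RT-PCR, 6-FAM primer extension, HpaI digest, capillary electrophoresis. Positive direction vs DMSO baseline.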
Chain of human Peroxisome Proliferator-activated Receptor alpha (PPARa), PPARA (gene 5465) (Q07869 whole entry, looked up, the tested form may be a part): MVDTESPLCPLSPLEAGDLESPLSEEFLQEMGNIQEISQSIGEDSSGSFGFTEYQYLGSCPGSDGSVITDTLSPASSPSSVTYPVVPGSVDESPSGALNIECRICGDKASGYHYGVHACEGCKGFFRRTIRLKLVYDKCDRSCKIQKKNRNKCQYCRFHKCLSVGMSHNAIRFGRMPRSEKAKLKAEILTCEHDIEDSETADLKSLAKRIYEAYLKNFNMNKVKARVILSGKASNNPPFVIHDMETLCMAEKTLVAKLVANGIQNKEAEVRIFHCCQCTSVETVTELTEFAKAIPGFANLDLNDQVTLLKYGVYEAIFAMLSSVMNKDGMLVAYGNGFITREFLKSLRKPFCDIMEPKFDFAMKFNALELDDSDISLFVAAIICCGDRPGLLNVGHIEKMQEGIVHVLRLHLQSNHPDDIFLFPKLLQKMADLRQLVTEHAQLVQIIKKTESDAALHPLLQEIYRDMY

Chain of Myc proto-oncogene protein (Homo sapiens) (P01106 whole entry, looked up, the tested form may be a part): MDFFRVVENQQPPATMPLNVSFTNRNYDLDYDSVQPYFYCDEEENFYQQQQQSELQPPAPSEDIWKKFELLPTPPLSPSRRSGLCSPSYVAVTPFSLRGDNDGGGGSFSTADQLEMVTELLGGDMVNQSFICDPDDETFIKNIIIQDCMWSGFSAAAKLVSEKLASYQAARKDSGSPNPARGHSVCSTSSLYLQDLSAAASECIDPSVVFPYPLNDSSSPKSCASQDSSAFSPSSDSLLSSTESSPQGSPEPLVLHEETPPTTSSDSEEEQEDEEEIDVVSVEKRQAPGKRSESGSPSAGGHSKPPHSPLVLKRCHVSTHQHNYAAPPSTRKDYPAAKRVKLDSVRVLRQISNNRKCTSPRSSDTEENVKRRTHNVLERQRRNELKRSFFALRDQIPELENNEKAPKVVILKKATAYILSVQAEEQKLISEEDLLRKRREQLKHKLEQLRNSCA
Chain of Cellular tumor antigen p53 (Homo sapiens) (P04637 whole entry, looked up): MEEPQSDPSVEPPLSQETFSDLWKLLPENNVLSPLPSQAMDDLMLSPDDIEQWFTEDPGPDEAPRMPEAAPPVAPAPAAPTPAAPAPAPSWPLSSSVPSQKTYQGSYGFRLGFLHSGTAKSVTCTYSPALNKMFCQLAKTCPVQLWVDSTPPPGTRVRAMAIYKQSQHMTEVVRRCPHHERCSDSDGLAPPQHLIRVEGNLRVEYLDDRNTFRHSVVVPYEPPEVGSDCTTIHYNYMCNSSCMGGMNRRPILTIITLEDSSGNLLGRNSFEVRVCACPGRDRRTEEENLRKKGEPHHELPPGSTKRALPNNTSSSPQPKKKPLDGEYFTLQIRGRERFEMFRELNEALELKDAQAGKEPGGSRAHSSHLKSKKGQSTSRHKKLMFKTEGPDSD

Take `O=C(O)c1cc2ccccc2nc1C(=O)O`: the compound was classed as inactive in test [1], in test [2], in test [3], in test [4], in test [5] and in test [6]. The result in test [7] was inactive.
As usually defined, the AC50 is the concentration at which the activity in the assay is half-maximal. Take `CC(C)(Oc1ccc(C2CC2(Cl)Cl)cc1)C(=O)O` (stereo not drawn): the compound was called inactive in test [1], in test [2], in test [3], in test [4], in test [5] and in test [6]. Moreover, the half-maximal activity concentration (AC50) in test [7] was 0.975 µM (active).
As to `C=CCCCCCCCCC(=O)OCCCC`, the result in test [1], in test [2], in test [3], in test [4], in test [5] and in test [6] was inactive. The result in test [7] was inactive.
For `[Cl][Bi]([Cl])([c]1ccccc1)([c]1ccccc1)[c]1ccccc1`, the result in test [1], in test [2] and in test [5] was inactive. For the same compound, the half-maximal activity concentration (AC50) is 0.463 µM (active) in test [3], 0.999 µM (active) in test [4], 6.07 µM (active) in test [6] and 5.11 µM (active) in test [7].
`Clc1nc2ccccc2s1`: the call in test [1], in test [2], in test [3], in test [4], in test [5] and in test [6] was inactive. For the same compound, the result in test [7] was inactive.
As for `CCCCCCCCCCCSCC(=O)O`, the call in test [1], in test [2], in test [3], in test [4] and in test [6] was inactive. The values for the AC50 in test [5] and in test [7] were 79.2 µM (active) and 2.85 µM (active), respectively.
`CC(=O)c1ccc2c(c1)CCCC2`: the compound was classed as inactive in test [1], in test [2], in test [3], in test [4], in test [5] and in test [6]. In test [7], the compound was classed as inactive.
On to `CCc1nccnc1C`, for which the compound was classed as inactive in test [1], in test [2], in test [3], in test [4], in test [5] and in test [6]. Besides, the outcome in test [7] was inactive.
For `O=C(Nc1cccc(C(F)(F)F)c1)c1cc(Br)cc(Br)c1O`, the AC50 in test [1] is 100 µM (active); in test [2], 166 µM (active); in test [3], 169 µM (active); in test [4], 0.851 µM (active); in test [5], 2.95 µM (active); in test [6], 147 µM (active). In test [7], the concentration at half-maximal activity (AC50) is 1.58 µM (active).
On to `CCC(CO)CO`, for which the result in test [1], in test [2], in test [3], in test [4], in test [5] and in test [6] was inactive. Besides, the call in test [7] was inactive.
As to `CC(C)=CCCC(C)C=O` (stereo not drawn), the result in test [1], in test [2], in test [3], in test [4], in test [5] and in test [6] was inactive. In test [7], the compound was classed as inactive.
As for `O=C1CC2CC1C1CCCC21` (stereo not drawn), the result in test [1], in test [2], in test [3], in test [5], in test [6] and in test [7] was inactive. Moreover, the AC50 in test [4] was 72.4 µM (active).
On to `CCOC(=O)CC(C(C)=O)C(C)=O`, for which the result in test [1], in test [2], in test [3], in test [4], in test [5] and in test [6] was inactive. The outcome in test [7] was inactive.
Turning to `C(=CC=Nc1ccccc1)C=CNc1ccccc1`, the result in test [1], in test [2], in test [3], in test [5], in test [6] and in test [7] was inactive. In test [4], the AC50 is 49.4 µM (active).
Regarding `O=C1C=CC(=O)O1`, the compound was classed as inactive in test [1], in test [2], in test [3], in test [4], in test [5] and in test [6]. In addition, the outcome in test [7] was inactive.
As to `OC1OCCOC1O` (stereo not drawn), the call in test [1], in test [2], in test [3], in test [4], in test [5] and in test [6] was inactive. In addition, in test [7], the call was inactive.
Turning to `Nc1ccc(Cl)cc1Cl`, the compound was classed as inactive in test [1], in test [2], in test [3], in test [4], in test [5] and in test [6]. Besides, the compound was called inactive in test [7].
Regarding `Cc1cc(O)c(Cl)c(C)c1Cl`, the compound was called inactive in test [1], in test [2], in test [3], in test [5], in test [6] and in test [7]. The AC50 in test [4] is 33.4 µM (active).
Take `NC(=O)N=NC(N)=O`: the result in test [1], in test [2], in test [3], in test [4], in test [5] and in test [6] was inactive. Besides, the compound was called inactive in test [7].
Regarding `C=CC(=O)OCCOC1C2CCC1C1CC=CC12` (stereo not drawn), the call in test [1], in test [2], in test [3], in test [4], in test [5] and in test [6] was inactive. Also, the compound was classed as inactive in test [7].
As for `CC(=O)NS(=O)(=O)c1ccc(N)cc1`, the compound was classed as inactive in test [1], in test [2], in test [3], in test [4], in test [5] and in test [6]. The outcome in test [7] was inactive.
Regarding `OCCN(CCO)c1ccccc1`, the call in test [1], in test [2], in test [3], in test [4], in test [5] and in test [6] was inactive. The result in test [7] was inactive.
Consider `NC(=O)C1CO1` (stereo not drawn), for which the result in test [1], in test [2], in test [3], in test [4], in test [5] and in test [6] was inactive. The outcome in test [7] was inactive.
Regarding `CC(=O)[C@H]1[C@H](C#N)C[C@H]2[C@@H]3CC=C4C[C@@H](O)CC[C@]4(C)[C@H]3CC[C@@]21C`, the compound was classed as inactive in test [1], in test [2], in test [3], in test [4], in test [5] and in test [6]. Moreover, the outcome in test [7] was inactive.
As for `Nc1ncn([C@@H]2O[C@H](CO)[C@@H](O)[C@H]2O)c(=O)n1`, the call in test [1], in test [2], in test [3], in test [4] and in test [7] was inactive. In addition, the AC50 is 8.32 µM (active) in test [5] and 2.1 µM (active) in test [6].
As to `COC(=O)c1ccc2cc(C(=O)OC)ccc2c1`, the compound was classed as inactive in test [1], in test [2], in test [3], in test [4], in test [5] and in test [6]. In addition, the result in test [7] was inactive.
As to `C=CC(=O)OCCC(=O)O`, the call in test [1], in test [2], in test [3], in test [5], in test [6] and in test [7] was inactive. Besides, the concentration at half-maximal activity (AC50) in test [4] is 43.2 µM (active).
As for `O=c1[nH]c(=O)c2[nH]c(=O)[nH]c2[nH]1`, the outcome in test [1], in test [2], in test [3], in test [4], in test [5] and in test [6] was inactive. For the same compound, in test [7], the compound was called inactive.
For the compound `CC1=Nc2ccc3ccccc3c2C1(C)C`, the compound was classed as inactive in test [1], in test [2], in test [3], in test [5], in test [6] and in test [7]. Besides, the AC50 in test [4] was 100 µM (active).
